One compound from the supplement of paper PMC9402605 can be followed below.

± gives the standard deviation of the averaged measurements.

For this test, the system named is Caenorhabditis elegans N2. In words: egg-laying rate relative to DMSO control (M9 buffer background) (fraction of control); higher = more egg-laying. The following applies: 60 µM, 1 h. How it is done:
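About 20 young-adult wild-type C. elegans (N2) per well in 96-well plates were exposed to 60 uM compound for 1 h at room temperature, either in M9 buffer (to find stimulators) or in 12.3 mM serotonin + 7.7 mM nicotine (NS, to find inhibitors). Eggs per worm per hour were counted by automated imaging and normalised to the mean of proximal DMSO control wells. Values average the primary screen and two retests of the worm-active (wactive) Egl modulators.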
On to `CCOc1ccc(/C=C/[N+](=O)[O-])cc1` [wact-385], for which the egg-laying rate came to 0.274 ± 0.14.
